BoNT A protease: inhibitors of Botulinum neurotoxin A light chain protease; multiplex microsphere protease substrate cleavage, flow cytometry; inhibition, % at 10 µM; 360,000 compounds, 0.17% hits; also: plate controls were buffer without enzyme for full effect and enzyme alone for no effect
Anthrax LF inh2: blocks Bacillus anthracis lethal factor protease; P15917; multiplex microsphere protease cleavage assay, LF; inhibition, % at 10 µM; 360,000 compounds, 0.12% hits; also: plate controls were buffer without enzyme for full effect and enzyme alone for no effect
BoNT F protease: inhibitors of Botulinum neurotoxin F light chain protease. Multiplex microsphere protease cleavage assay, flow cytometry. inhibition, % at 10 µM. 360,000 compounds, 0.22% hits; in the data active = inhibition above about 35%, passing the limit was not always enough; inconclusive = no clear call, values can overlap the other calls; also: plate controls were buffer without enzyme for full effect and enzyme alone for no effect
Autofluor counter: compound fluorescence in toxin protease inhibitor counterscreen. 360,000 compounds, 3.1% hits. compound autofluorescence counterscreen, microsphere flow cytometry; hits give high values. fluorescence intensity (test concentration not listed). AID 624483; in the data active = fluorescence intensity above about 16000; inconclusive = no clear call, values can overlap the other calls
Active calls of the source: *; ? = inconclusive. Hits are enriched below; roughly 3.5% of the tested compounds scored in any of these assays. Rule as the data show it, unless noted: active = inhibition above about 30%; inconclusive = no clear call, values can overlap the other calls; inactive = below that.

SMILES	BoNT A protease	Anthrax LF inh2	BoNT F protease	Autofluor counter
CO/N=C/c1ccc(N2CCN(C(=O)c3ccc(C)cc3)CC2)c([N+](=O)[O-])c1	-3.6	-4.6	-4.3	24171*
COc1ccc(C2=Nn3c(nnc3-c3ccccn3)SC2)cc1OC	?	-0.9	-1.0	22882*
CC(=O)NC(C)(c1ccccc1)c1nc(-c2ccc(S(C)(=O)=O)cc2)cs1 (stereo unspecified)	-0.1	-1.8	-6.3	3810
COc1ccccc1OCC(=O)Nc1ccccn1	0.8	1.0	2.3	22764*
CCC/C=C/c1ccc(CN2C(C(C)C)C(=O)N(Cc3cn(CC4CCCCC4)nn3)CCS2(=O)=O)cc1 (stereo unspecified)	0.2	-4.5	0.1	3680
Cc1cc(C)c(C(=O)OCC(=O)Nc2cccc(S(=O)(=O)N3CCCCC3)c2)c(C)c1	1.9	-2.9	-1.9	4928
Cc1cc(Cl)ccc1OCC(=O)Nc1ccncc1	1.3	9.7	-17.9	3858
Cc1ccc(C)c(N2CCN(C(=O)c3ccc4c(c3)c(C)c(C)n4C)CC2)c1	-1.9	-3.0	-2.7	5724
COc1ccc(C(=O)Nc2ccc(S(=O)(=O)N3CCc4ccccc43)cc2)cc1	-0.9	-3.3	-5.8	16637*
O=C(COc1ccc(F)cc1)NCC1CCCO1 (stereo unspecified)	?	-0.5	-4.4	24747*
O=C(CN1C(=O)CSc2ncccc21)Nc1ccccc1F	-1.6	3.1	-8.1	4731
Cc1cc(C)n(-c2ccc(C(=O)OCC(=O)Nc3ccc(Cl)c(S(=O)(=O)N(C)C)c3)cc2)n1	?	-1.9	-7.4	25627*
C=CCNc1ncnc2c1ncn2[C@H]1CN(Cc2ccc(-c3ccccc3)cc2)C[C@@H](CO)O1	0.3	1.1	2.2	3520
O=C(c1ccco1)N(CC1CCCO1)c1nc(-c2ccccc2)cs1 (stereo unspecified)	0.5	2.7	-7.7	5658
Cc1nc2ccccc2n1C1CC(=O)N(Cc2ccccc2)C1=O (stereo unspecified)	-1.5	-2.9	-3.5	23623*
CCNc1nc(N)nc(Oc2ccc(OCCOc3ccccc3)nn2)n1	-4.7	-4.2	-12.2	17908*
COCCCNC(=O)c1ccc(N2CCOCC2)c(NS(=O)(=O)c2ccc(OC)cc2)c1	-0.4	-5.4	-2.0	6162
C[C@H](CO)N1C[C@H](C)[C@@H](CN(C)Cc2ccncc2)OCCCC[C@H](C)Oc2ccc(NC(=O)CCCN(C)C)cc2C1=O	0.3	-9.0	5.4	4355
COc1ccc(CCN=CC2=C(O)CC(C)(C)CC2=O)cc1	1.4	-0.5	-12.4	4410
CN(C)[C@H]1N(C(=O)c2ccc(Br)cc2)N=C2c3ccccc3S(=O)(=O)N21	?	-0.8	0.5	19842*
O=C1C2ON(c3ccccc3)C(c3ccncc3)C2C(=O)N1c1ccccc1 (stereo unspecified)	-2.2	1.8	-3.2	20412*
Cc1nc2ccc(S(=O)(=O)Nc3ccccc3C)cc2s1	-5.2	-3.5	-7.8	17531*
O=C(CCN1C(=O)c2ccccc2C1=O)NCc1ccncc1	-1.3	-1.2	-1.4	9474
CCOC(=O)N1CCN(c2ncnc3nc[nH]c23)CC1	-0.3	-1.8	-5.3	5296
O=C(NCCc1ccncc1)Nc1ccc(Cl)c(Cl)c1	-0.8	-5.7	1.8	4445
SMILES	BoNT A protease	Anthrax LF inh2	BoNT F protease	Autofluor counter
Cc1c(-c2ccc(OCCN3CCOCC3)cc2)c(=O)oc2ccc3ccccc3c12	-0.4	2.4	-3.5	3741
CCCN(C(=O)c1ccccc1Cc1ccccc1)C1CCS(=O)(=O)C1 (stereo unspecified)	-2.0	3.6	-1.7	6098
Cc1nn(Cc2ccc(Cl)cc2Cl)c(C)c1NC(=O)CCl	?	0.4	4.0	19112*
CCn1c2ccccc2c2nc3ccccc3nc21	18.1	-5.0	0.1	8426
O=C(CCCn1c(=S)[nH]c2ccc(Br)cc2c1=O)N1CCN(c2ccccn2)CC1	-2.2	-6.6	-5.8	16819*
COc1ccc(NC(=O)CSc2nnc(-c3ccc(C)cc3)n2N)cc1	-0.3	-2.6	-4.6	9474
COc1ccc(/C=C(/C(=O)Nc2ccccc2C(=O)NC(C)C)c2ccccc2)cc1	-2.4	-0.9	-7.3	17014*
O=C(C(=Cc1ccc(O)cc1)c1ccccc1)c1ccccc1	-0.7	-5.5	-4.9	6157
CC(=O)CSc1nc2nccnc2[nH]1	-0.1	-3.9	3.7	3461
CC1(C(=O)NCCc2ccccc2)Cc2c(-c3ccccc3)ccnc2O1 (stereo unspecified)	-0.1	-1.1	-4.0	3833
COC(=O)c1cc(OC)c(OC)cc1NC(=O)c1ccco1	0.6	-0.4	-1.6	3074
O=C(/C=C/c1ccco1)Nc1sc2c(c1C(=O)O)CCC2	-1.4	-4.0	-4.4	16426*
Cc1cc(NC(=S)NC(=O)CC(C)C)ccc1Br	-3.1	1.1	-6.0	25030*
Nc1n[nH]c(C2CCCCC2)n1	-0.3	-2.9	-0.6	4027
S=C(NN=C(C1CC1)C1CC1)Nc1ccccc1	-1.9	-3.0	-5.0	17259*
COc1ccc(CNC(=S)Nc2cccc(F)c2)cc1	-2.0	-11.3	?	3880
CCN(CC)C(=O)C1CCCN(Cc2ccc(OC)c(C)c2C)C1 (stereo unspecified)	?	-1.0	1.9	21287*
CCC(C)[C@H](N)c1nnc(SCC(=O)c2ccc(Cl)cc2)o1 (stereo partly specified)	5.3	-0.4	0.6	19418*
O=C(CCl)N1c2ccccc2Oc2ccc3ccccc3c21	30.8*	34.8*	11.4	3811
CCOC(=O)C1C(=O)C=C(/C=C/c2ccccc2)CC1c1ccc(Cl)cc1 (stereo unspecified)	?	-3.8	-3.8	16539*
CCCCn1c(N(CCOC(C)=O)C(C)=O)nc2ccccc21	4.0	-10.0	7.0	19843*
C[C@@H]1CN([C@@H](C)CO)C(=O)c2cc(C#CCN(C)C)cnc2O[C@H]1CN(C)Cc1ccc2c(c1)OCO2	0.2	-1.9	-11.0	4245
Cn1c(-c2ccc(F)cc2)cnc1NCc1ccccc1	-3.4	-4.4	-5.9	17208*
COCCCN(C(C)=O)c1nc(-c2ccc(OC)cc2)cs1	2.8	-0.6	3.4	21678*
O=C1c2ccccc2C(c2nnnn2-c2ccc3c(c2)OCCO3)N1CCOc1ccccc1 (stereo unspecified)	-1.1	-4.9	-8.6	4278
SMILES	BoNT A protease	Anthrax LF inh2	BoNT F protease	Autofluor counter
Cc1ccc(N=Nc2c(C)[nH]n(C(N)=S)c2=O)cc1C	2.2	-0.2	0.1	2082
COCCCn1cc(CN2CC(N3CCSCC3)CS2(=O)=O)nn1 (stereo unspecified)	0.1	-2.9	2.7	4046
COc1ccc(NC(=O)Cn2nc(C)c3ccccc3c2=O)cc1	-4.0	-20.0	-6.7	4348
S=c1nc(C2CCCCC2)[nH][nH]1	-3.2	-4.8	-5.9	17098*
CCOC(=O)N1CCN(C(=O)CCc2c(C)nc3c(c(C)nn3-c3ccc(C)c(C)c3)c2C)CC1	-0.8	-8.0	-4.5	20186*
COC(=O)c1c(C(=O)OC)c2n(c1C)Cc1ccccc1C2	-0.7	-3.3	0.4	22637*
CCc1ccccc1N1CC(C(=O)Nc2cc(S(=O)(=O)N3CCCC3)ccc2Cl)CC1=O (stereo unspecified)	1.8	-5.7	2.9	9082
O=C1CC(=O)CC(c2ccccc2)C1	0.1	-1.8	-0.1	2171
NC1(CO)COC(c2ccccc2)OC1 (stereo unspecified)	-0.4	-6.2	-2.3	3494
CCn1cc(C(C)NC(=O)COc2ccc(Cl)cc2C)c(C)n1 (stereo unspecified)	-5.1	-2.1	-5.6	23870*
Cc1nn(-c2cc(N3CCCCC3)ccc2N)c(=O)c2ccccc12	?	-0.1	0.0	20582*
C(=C\c1ccc2nncn2c1)/c1ccccc1	-0.2	-6.6	-6.4	4189
Cn1c(-c2cccc(Br)c2)cnc1NCc1cccnc1	-2.1	-2.1	-3.6	23394*
CN1C(=O)NC(NC(=O)c2cccs2)(C(F)(F)F)C1=O (stereo unspecified)	0.8	6.3	2.8	9064

From PubChem
